This note sets out measurements from PubChem BioAssay (EPA / NIEHS).

Results filed as inconclusive are left out. Calls of active or inactive are those of the source. Rule for the calls: active = hit-call score of the fitted dose curve at least 0.9, where 1 is the maximum; inconclusive = response in the unintended direction; inactive = score below 0.9.

Sequence of Retinoic acid receptor alpha (Homo sapiens) (P10276 whole entry, looked up, the tested form may be a part): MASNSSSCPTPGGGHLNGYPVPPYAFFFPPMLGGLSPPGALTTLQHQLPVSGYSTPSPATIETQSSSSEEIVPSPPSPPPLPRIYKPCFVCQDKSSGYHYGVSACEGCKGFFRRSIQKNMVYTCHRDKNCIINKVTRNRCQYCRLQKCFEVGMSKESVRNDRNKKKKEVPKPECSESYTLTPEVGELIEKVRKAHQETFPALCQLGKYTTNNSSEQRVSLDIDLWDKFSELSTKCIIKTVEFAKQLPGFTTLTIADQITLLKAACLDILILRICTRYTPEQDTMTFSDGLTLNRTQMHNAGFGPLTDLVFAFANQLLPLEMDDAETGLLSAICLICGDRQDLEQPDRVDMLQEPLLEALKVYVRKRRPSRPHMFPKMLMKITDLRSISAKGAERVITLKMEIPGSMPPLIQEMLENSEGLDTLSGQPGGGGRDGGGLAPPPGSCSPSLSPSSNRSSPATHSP

For this test, the target named is Retinoic acid receptor alpha (Homo sapiens) (UniProt P10276). In words: ATG_RARa_TRANS: Attagene TRANS-FACTORIAL HepG2 Assay for human Retinoic Acid Receptor alpha (RARa) (AID 2283005). The gist of the method:
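Reporter transcripts, measured by RT-PCR with fluorescent labeling and capillary electrophoresis after 24 h dosing, reflect activity of an exogenous human RARa–GAL4 fusion in transiently transfected HepG2. Fitted for increase relative to DMSO.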
For `CCc1cccc(C)c1N`, the compound was classed as inactive.
Take `COc1ccc(-c2coc3cc(O)cc(O)c3c2=O)cc1`: the result was inactive.
Consider `CC=CC(=O)OCC(C)C`, for which the call was inactive.
The same measure for `CC1C(C)(C)C2=C(C(=O)CCC2)C1(C)C` (stereo unspecified): “inactive”.
For the compound `CCN(CC)c1cccc(C)c1`, the outcome was inactive.
The same measure for `O=C(Nc1ccccc1)c1cc(Cl)ccc1O`: “inactive”.
Regarding `CN(C)c1ccc2nc3ccc(=[N+](C)C)cc-3sc2c1`, the call was inactive.
Regarding `CC(=O)c1ccc(S(=O)(=O)NC(=O)NC2CCCCC2)cc1`, the compound was called inactive.
As for `CC1=NN(c2ccc(S(=O)(=O)O)cc2)C(=O)C1N=Nc1ccccc1` (stereo unspecified), the entry is “inactive”.
As for `O=c1c(O)c(-c2ccc(O)cc2O)oc2cc(O)cc(O)c12`, the compound was called inactive.
Turning to `C=C(C)[C@@H]1CC=C(C)CC1`, the call was inactive.
Take `CCOC(=O)c1ccccc1C`: the compound was called inactive.
As to `CCCSSCCC`, the result was inactive.
As for `CCCCCCCCCCCCCC(=O)OC(C)C`, the compound was called inactive.
As to `CC(=O)C(C)C`, the result was inactive.
Turning to `Cc1c(C(=O)c2c[nH]n(C)c2=O)ccc(S(C)(=O)=O)c1C1=NOCC1`, the compound was classed as inactive.
The same measure for `CC1=CCC2CC1C2(C)C` (stereo unspecified): “inactive”; for `CC(=O)OCC=C(C)C`: “inactive”; for `O=C1CCCCC1C1CCCCC1` (stereo unspecified): “inactive”.
Consider `CC(=O)OC/C=C(/C)CCC=C(C)C`, for which the compound was called inactive.
The same measure for `[Cl][Sc]([Cl])[Cl]`: “inactive”.
